# Only some compounds are listed: those with a hit (about 2.2% of all), similar ones and a draw of the others.
# rat GALR2 agon: agonists of rat galanin receptor 2 (GALR2). Galanin receptor type 2 (Rattus norvegicus), O08726. cell-based GALR2 agonist screen. activation, % at 10 µM. 16,000 compounds, 0.5% hits. AID 833, 2007; in the data active = activation above about 15%
# Target sequence (O08726 whole entry, looked up): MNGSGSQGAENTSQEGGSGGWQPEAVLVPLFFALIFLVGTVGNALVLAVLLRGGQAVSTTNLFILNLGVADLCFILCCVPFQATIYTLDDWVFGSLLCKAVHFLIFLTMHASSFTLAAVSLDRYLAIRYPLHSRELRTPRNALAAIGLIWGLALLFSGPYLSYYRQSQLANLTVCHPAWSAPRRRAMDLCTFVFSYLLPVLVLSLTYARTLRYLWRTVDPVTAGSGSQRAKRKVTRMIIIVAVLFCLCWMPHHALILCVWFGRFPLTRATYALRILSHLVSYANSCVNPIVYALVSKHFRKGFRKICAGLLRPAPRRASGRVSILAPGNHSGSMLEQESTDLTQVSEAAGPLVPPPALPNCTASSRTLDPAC
# S1P1 ag: activates the human S1P1 receptor; Sphingosine 1-phosphate receptor 1 (Homo sapiens), P21453; S1P1 agonist cell-based reporter assay; activation, % at 4.5 µM; 16,000 compounds, 1.5% hits; AID 1044, 2008; in the data active = activation above about 80%
# * = called active by the depositor.
SMILES,rat GALR2 agon,S1P1 ag
Cn1ncc(C(=O)NC(=O)Nc2ccc(F)cc2)c1[N+](=O)[O-],-8,-13
Cc1c(CNC(=S)Nc2ccc(F)cc2)sc2ccccc12,-6,16
Cn1nc(C(C)(C)C)cc1C(=O)N1CCC(C(F)(F)F)CC1,-8,0
O=C(/C=C/C(=O)Nc1ccc(F)cc1F)Nc1ccc(F)cc1F,-6,77
N/C(=N\OC(=O)c1csc([N+](=O)[O-])c1)c1cccc(C(F)(F)F)c1,-7,45
N#CCc1ccc(Oc2c(Cl)cncc2Cl)cc1,-5,79
Cc1nc(-c2nc(C(=O)NN(S(C)(=O)=O)S(C)(=O)=O)cs2)cs1,-5,6
COc1ccc(CCNC(=O)c2ccccc2)cc1OC,-6,-7
O=[N+]([O-])c1cnc(Sc2ccc(C(F)(F)F)cn2)s1,-5,-24
Cc1c(C(=O)Oc2cccc(C(F)(F)F)c2)n(C)oc1=O,56*,-6
CCOC(=O)CSc1sc(C(=O)OCC)c(-c2cccs2)c1C#N,2,-17
CC(=O)Nc1ccc(NC(=O)c2c(Cl)cccc2Cl)c(C)c1,41*,-2
CS(=O)(=NS(=O)(=O)c1cccc2nsnc12)c1ccc(Cl)cc1 (stereo unspecified),-2,8
N#C/C(=N\Nc1cccc(C(F)(F)F)c1)C(=O)c1csc(-c2cccnc2)n1,-7,73
COC(=O)CNC(=O)c1ccccc1,-5,1
COC(=O)c1sc2ccccc2c1Cl,-3,107*
O=S(=O)(Nc1cc(C(F)(F)F)ccc1F)c1cc(C(F)(F)F)ccc1Cl,-3,85*
Cc1cc(C(=O)Nc2nc3ccc(Cl)cc3s2)nn1C,-4,103*
N#Cc1cccc(C(=O)Cc2cccc(Cl)c2)c1,-2,-1
O=C(Cc1cc(F)cc(F)c1)NNC(=O)c1cccc(C(F)(F)F)c1,-5,3
CC(=O)Nc1ccccc1-c1nnc(-c2ccc(C(C)(C)C)cc2)o1,-9,104*
CCOC(=O)c1cnn(C(=O)c2cnn(-c3ccc([N+](=O)[O-])cc3)c2C(F)(F)F)c1C(F)(F)F,-3,52
N#Cc1nc(=O)n(-c2ccc(OC(F)(F)F)cc2)c(N)c1N=Cc1ccc(C(F)(F)F)cc1,-8,106*
N#CCCN(Cc1cccs1)C(=O)Nc1cccc(C(F)(F)F)c1,42*,-2
N=C(N)SCc1ccc(-c2csnn2)cc1,-7,0
SMILES,rat GALR2 agon,S1P1 ag
N#C/C(=C\c1cccs1)c1ccc(NC(=O)c2ccc(Cl)cc2)cc1,-7,10
O=C(c1ccc(Br)cc1)c1ccc([N+](=O)[O-])cc1,-6,3
Oc1[nH]c2ccccc2c1N=Nc1nnc(-c2ccccc2)c(-c2ccccc2)n1,-7,96*
CC(C)(C)c1cc(C(=O)NCc2ccc(C#N)cc2)n(Cc2ccccc2)n1,-9,5
Cc1ccc(C)n1-c1ccc(OC(F)(F)F)cc1,-5,3
c1ccc(-c2nsc(-n3ccc(-c4cccs4)n3)n2)cc1,20*,3
Cc1nnsc1C(=O)Nc1ccc(-n2nc(C(F)(F)F)cc2-c2cccs2)cc1,-8,24
COc1ccc(Oc2ccc([N+](=O)[O-])c(Oc3ccc(OC)cc3)n2)cc1,-5,88*
COC(=O)c1cc(NC(=O)/C=C/c2ccc(OC)c(OC)c2Cl)ccc1N1CCOCC1,-6,85*
CC(C)(C)c1ccc(NC(=O)c2ccc(N3C(=O)CSCC3=O)cc2)cc1,-6,93*
Cc1ccc(OS(=O)(=O)c2c(Cl)sc(Cl)c2Br)c([N+](=O)[O-])n1,-6,23
CC(C)S(=O)(=O)c1cscc1NC(=O)c1ccc(-c2ccccn2)s1,-1,-14
Cc1nn(C)c(C)c1N=Nc1c(C)nn(C)c1C,-6,-22
N#C/C(=C\Nc1cc(C(F)(F)F)cc(C(F)(F)F)c1)S(=O)(=O)c1ccc(Cl)cc1,-10,87*
O=C1CNC(=S)N1Cc1cccs1,-3,98*
O=C(N/N=C/c1ccncc1)N/N=C/c1ccncc1,-8,28
Cn1nc(C(C)(C)C)cc1C(=O)Nc1cccnc1,-8,-16
CC1CCCN(c2ccc([N+](=O)[O-])cc2)C1 (stereo unspecified),-4,8
N#CC(CO)Cc1cc([N+](=O)[O-])ccc1N1CCCCC1 (stereo unspecified),-7,95*
CCOC(=O)c1sc(N/N=C/c2cccs2)c2c1CC(C)(C)CC2=O,19*,3
Cc1c(S(=O)(=O)c2ccc(Cl)cc2)csc1C(=O)Nc1ccc(F)cc1F,22*,1
CC(C)(C)c1cc(C(=O)NNC(=S)Nc2ccccc2)n(Cc2ccc(Cl)cc2Cl)n1,-9,101*
O=[N+]([O-])c1ccc(OS(=O)(=O)c2cccc3nsnc23)cc1,47*,13
O=C(NCC1CC1)c1cccnc1Oc1ccccc1,-5,-39
CC(=O)Nc1ccc(/C=N/NC(=O)c2ccc(C(C)(C)C)cc2)cc1,-8,13
SMILES,rat GALR2 agon,S1P1 ag
Cn1cc(Cl)c(/C=C(\C#N)S(=O)(=O)c2ccccn2)n1,-5,-8
N#Cc1ccc(Oc2ccc(Cl)cc2)nc1,8,-5
OC[C@@H](O)[C@H](O)[C@H](O)[C@@H](O)C(SCc1ccccc1)SCc1ccccc1,-6,103*
CSC1=NCC(=O)N1Cc1cccc(Cl)c1,-4,4
COC(=O)c1cccc(NC(=O)CC2C(=O)NCCN2C(=O)Nc2ccccc2OC(F)(F)F)c1 (stereo unspecified),-6,-10
COC(=O)c1ccc(/N=C/N(C)C)o1,-1,0
CSc1nc(/C=N/c2nc(C)cc(C)n2)c(O)n1Cc1cccc(Cl)c1,-4,103*
CCOC(=O)c1sc(N2CCCCC2)c2c1CC(C)(C)CC2=O,1,-21
N#Cc1cccc(C#N)c1Oc1ccc(NC(=O)c2ccc(Cl)cc2)cc1,-1,25
Cc1cc(C(=O)Nc2ccc(N3CCOCC3)cc2)nn1C,-2,1
N#C/C(=C\Nc1cccnc1)S(=O)(=O)c1ccc(Cl)cc1,-6,-14
CC1=C(C#N)S(=O)(=O)C(C#N)C(c2cccc(C(F)(F)F)c2)C1 (stereo unspecified),-5,1
CCOC(=S)SCc1cc(C(C)=O)ccc1OC,-7,11
O=C(CSCCS(=O)(=O)c1ccccc1)NNC(=O)Nc1ccccc1,-4,-20
O=[N+]([O-])c1ccc(SC2=NCCS2)nc1,2,30
COC(=O)c1cc(NC(=O)c2c(Cl)cccc2Cl)ccc1N1CCOCC1,-7,-11
O=C(NCCN1CCNC1=O)Nc1ccc(OC(F)(F)F)cc1,-5,-10
CN(C)/C=C/C=c1/c(=O)c2cccc3cccc1c32,-14,102*
N#CC(CO)Cc1cc([N+](=O)[O-])ccc1N1CCOCC1 (stereo unspecified),-8,3
Clc1ccc(CSc2nnc(-n3cccc3)s2)cc1,-7,80*
O=C(c1ccno1)n1nccc1-c1cc(-c2ccccc2)no1,-8,-16
N#CCCN(Cc1cccs1)C(=O)c1cccs1,-5,24
CCC/C(O)=C(\C=N\c1ccc(C(=O)OC)o1)C(=O)OCC,-3,83*
O=C(/C=C/c1ccc(Cl)c(Cl)c1)NCc1cccnc1,-4,6
Cc1cc(NC(=O)CN2CCOCC2)n(-c2ccccc2)n1,137*,9
CCOc1ccccc1/C=N/NC(=O)N/N=C/c1ccccc1OCC,-7,-28
Cc1nnsc1C(=O)Nc1ccc(-n2nc(C(F)(F)F)cc2C(F)(F)F)cc1,-11,99*
N#C/C(=C\c1cc2ccccc2o1)S(=O)(=O)c1ccc(Cl)cc1,-6,-12

# High-throughput results deposited in PubChem BioAssay by The Scripps Research Institute Molecular Screening Center.
